High-throughput results as filed in PubChem BioAssay.
BAZ2B inh – inhibitors of human BAZ2B bromodomain | hit rate 4.4% among 360,000 | Potency, µM (highest dose often 114 µM), without a hit: at the highest dose activity change, negative = inhibition, hits mostly inhibitors | AlphaScreen BAZ2B-H3K14Ac peptide displacement; note: % is set by controls: 0 for no effect and ±100 for the full control effect; nearly all actives have a fitted effect of over 60% in size
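In this displacement format the biotinylated H3(5-23) peptide acetylated at Lys14 serves as ligand at 50 nM, with BAZ2B at 50 nM in PBS pH 7.4 containing 0.01% Tween-20. Donor and acceptor beads are 10 ug/mL final.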
HP1b binding inh – blocks HP1-beta chromodomain binding to methylated histone tails; P83916; AlphaScreen HP1-beta / biotin-H3K9me3 peptide binding; Potency, µM (series often up to 114 µM), for the others: at the highest dose activity change, negative = inhibition, actives largely listed as inhibitors; hit rate 0.56% among 390,000; note: nearly all actives have a fitted effect of over 70% in size
Target sequence (P83916 whole entry, looked up): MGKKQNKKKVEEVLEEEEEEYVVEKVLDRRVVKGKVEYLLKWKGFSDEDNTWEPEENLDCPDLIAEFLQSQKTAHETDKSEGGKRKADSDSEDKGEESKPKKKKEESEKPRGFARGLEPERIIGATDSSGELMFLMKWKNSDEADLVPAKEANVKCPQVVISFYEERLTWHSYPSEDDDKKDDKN
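Compound inhibition of the preformed complex between 50 nM HP1-beta and 50 nM biotinylated H3K9me3 peptide was read by AlphaScreen. Buffer was PBS pH 7.4 with 0.01% Tween-20. Incubations ran 30 min at room temperature, with 10 ug/mL donor/acceptor beads.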
G9a inh – inhibitors of human histone lysine methyltransferase G9a; Q96KQ7; G9a H3K9 monomethylation, AlphaScreen, 2 h; Potency, µM (series often up to 102 µM), for inactives: at the highest dose activity, negative = inhibition, actives largely listed as inhibitors; hit rate 8.8% among 350,000; note: % is set by controls: 0 for no effect and ±100 for the full control effect; nearly all actives have a fitted effect of over 75% in size
Target sequence (Q96KQ7 913-1193 limits assumed): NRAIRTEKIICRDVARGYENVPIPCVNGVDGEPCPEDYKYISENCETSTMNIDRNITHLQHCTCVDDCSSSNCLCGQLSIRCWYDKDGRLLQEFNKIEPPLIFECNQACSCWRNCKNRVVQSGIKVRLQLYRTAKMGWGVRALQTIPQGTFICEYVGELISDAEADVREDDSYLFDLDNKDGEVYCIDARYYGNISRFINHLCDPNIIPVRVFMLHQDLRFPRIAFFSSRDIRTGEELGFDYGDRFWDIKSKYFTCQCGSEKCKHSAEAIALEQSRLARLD
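Signal arises when biotinylated H3K9 peptide, once monomethylated, bridges streptavidin donor and antibody-captured acceptor beads. Enzyme at 20 nM was preincubated 15 min with test compounds; peptide 500 nM and SAM 20 uM then reacted for 2 h.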
JMJD2A Tudor inh – blocks the human JMJD2A Tudor domain; Potency, µM (titrated, usually from 114 µM), without a hit: top-dose activity change, negative = inhibition, usual class: inhibitors; hit rate 4.4% among 390,000; O75164; AlphaScreen JMJD2A-Tudor / H3K4me3 peptide binding; note: % is set by controls: 0 for no effect and ±100 for the full control effect; nearly all actives have a fitted effect of over 50% in size
Sfp PPTase inh – blocks B. subtilis Sfp PPTase activity; Q9F4F7; Biochemical Sfp PPTase activity, qHTS; Potency, µM, without a hit: largest response in the series, negative = inhibition, actives largely listed as inhibitors; hit rate 3.5% among 310,000;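 note: the enzyme is Sfp with the accession as filed and its product quenches rhodamine fluorescence; 0% = enzyme reaction without inhibitor and -100% = no enzyme wells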
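Buffer: 50 mM Hepes-Na pH 7.6, 10 mM MgCl2, 0.01% Nonidet P-40, 0.01% BSA. Enzyme 15 nM, pre-exposed to compound 15 min; substrates then added and fluorescence change tracked over 30 min.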
The depositor's hits bear a star; [ ] = remark or other dose. This is a sample that favours compounds with a hit; in the whole collection about 12% have one here. Calls come from the whole dose curve; as a rule, active = well fitted curve in the direction sought with a large enough effect; inconclusive = small, poorly fitted or top-dose-only effect, or another doubt; inactive = no such curve, though single readings can be large; an effect the other way counts as inactive or inconclusive. Potency is the fitted concentration of half-maximal effect.

How did Cn1nnc2c(N3CCN(c4ccc(F)cc4)CC3)ncnc21 do in these assays?
BAZ2B inh: -12.5%; HP1b binding inh: 11.9%; G9a inh: -27.4%[59 µM]; JMJD2A Tudor inh: 39.8µM*

How did COc1ccc(CNC(=O)Cc2csc3nc(-c4ccc(F)cc4)cn23)cc1 do in these assays?
BAZ2B inh: 4.0%; HP1b binding inh: 27.2%[57 µM]; G9a inh: 5.5%[59 µM]; JMJD2A Tudor inh: -6.4%

What do the screens show for `Cc1c(C(=O)NN)sc(-c2ccccc2)c1C#N`?
HP1b binding inh: 69.9%; G9a inh: -5.0%; JMJD2A Tudor inh: -2.7%; Sfp PPTase inh: 12.2%

What do the screens show for `CC[C@]12CCCN3CCc4c(n(c5ccccc45)[C@](O)(C(=O)OC)C1)[C@@H]32`?
BAZ2B inh: 26.5%; HP1b binding inh: 21.8%; G9a inh: 2.4%[12.7 µM]; JMJD2A Tudor inh: -2.9%

What do the screens show for `COC(=O)C1=C(CN2CCCc3ccccc32)NC(=O)NC1c1ccc(F)cc1` (stereo not given)?
BAZ2B inh: inconclusive; HP1b binding inh: 11.2%; G9a inh: 20µM*; JMJD2A Tudor inh: inconclusive; Sfp PPTase inh: -5.7%

What do the screens show for `CCCc1nnc(NC(=O)Cn2c(=O)oc3ccccc32)s1`?
BAZ2B inh: 0.7%; HP1b binding inh: -25.1%; G9a inh: inconclusive; JMJD2A Tudor inh: 1.7%; Sfp PPTase inh: inconclusive

Results for O=C(Cn1c(C(F)(F)F)nc2ccccc21)c1ccc(Cl)cc1 ?
BAZ2B inh: 2.6%; HP1b binding inh: 18.6%; G9a inh: 6.1%[59 µM]; JMJD2A Tudor inh: -7.7%; Sfp PPTase inh: -7.9%

Results for O=C(Cc1cccs1)Nc1nnc(Cc2ccccc2)s1 ?
BAZ2B inh: 50.1µM*; HP1b binding inh: inconclusive; G9a inh: inconclusive; JMJD2A Tudor inh: 50.1µM*; Sfp PPTase inh: 6.0%

What do the screens show for `Cc1cccnc1NC(=S)Nc1ccc(Cl)c(Cl)c1`?
BAZ2B inh: -34.5%; HP1b binding inh: 28.3%; G9a inh: -49.0%; JMJD2A Tudor inh: -13.0%; Sfp PPTase inh: 14.1µM*

What do the screens show for `NS(=O)(=O)c1ccc(N/N=C/c2ccc(O)c(O)c2O)c([N+](=O)[O-])c1`?
BAZ2B inh: 35.5µM*; HP1b binding inh: 12.6µM*; JMJD2A Tudor inh: 8.91µM*; Sfp PPTase inh: 3.98µM*

Results for O=C(O)c1cc(-c2ccc(/C=c3\sc4nc5ccc(Br)cc5n4c3=O)o2)ccc1Cl ?
BAZ2B inh: 17.8µM*; G9a inh: 0.794µM*; Sfp PPTase inh: 56.2µM*

How did COc1ccc(/C=N/NC(=O)/C(=C/c2ccccc2)CCO)cc1 do in these assays?
BAZ2B inh: -1.2%; HP1b binding inh: 1.1%; G9a inh: 36.8%[59 µM]; JMJD2A Tudor inh: 79.4µM*; Sfp PPTase inh: 2.7%

Results for Cc1ccc(S(=O)(=O)N2CCc3ccccc3C2CC(=O)O)cc1 (stereo not given) ?
BAZ2B inh: -16.4%; HP1b binding inh: 40.3%; G9a inh: 79.4µM*; JMJD2A Tudor inh: 1.3%; Sfp PPTase inh: 0.9%

What do the screens show for `Cc1ncsc1CCOC(=O)c1ccccc1`?
BAZ2B inh: -7.8%; HP1b binding inh: 21.0%; G9a inh: inconclusive; JMJD2A Tudor inh: -1.3%; Sfp PPTase inh: 4.4%

How did Cc1oc2c(c1C(=O)NCCO)CCCC2 do in these assays?
BAZ2B inh: -6.5%; HP1b binding inh: 47.3%; G9a inh: 0.1%[59 µM]; JMJD2A Tudor inh: -15.1%; Sfp PPTase inh: 17.3%

How did CC1Cc2ccccc2N1C(=O)c1cccnc1 (stereo not given) do in these assays?
BAZ2B inh: 3.5%; HP1b binding inh: 18.6%; G9a inh: 50.1µM*; JMJD2A Tudor inh: -1.9%; Sfp PPTase inh: -5.1%

What do the screens show for `COC(=O)[C@@]1(Cc2ccc(OC)cc2)[C@H]2c3cc(C(=O)N(C)C)n(CCO)c3C[C@H]2CN1C(=O)c1ccccc1`?
Sfp PPTase inh: 21.5%

What do the screens show for `CNc1nnc(SCC(=O)N2c3ccccc3NC(=O)CC2C)s1` (stereo not given)?
BAZ2B inh: 5.1%; HP1b binding inh: 26.4%; G9a inh: 11.5%[2.33 µM]; JMJD2A Tudor inh: -6.8%
